From PubChem BioAssay (Tox21)
Records with an inconclusive call do not appear. Entries that show only a call come without a potency. Values without a mark were called inactive. Calls of active or inactive are those of the source. Calls follow the shape of the full dose curve.

Biological target: Beta-2 adrenergic receptor (Homo sapiens) (UniProt P07550)
Assay: Adrenergic beta2 receptor (ADRB2) small molecule agonists, cell-based qHTS assay (AID 1963593);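 as to activation: CHO cells stably overexpressing human ADRB2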
Details: CHO-ADRB2 cells, cAMP HTRF, 30 min; series mostly up to 92.4 µM
How it was run: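 CHO cells stably over-expressing ADRB2 were plated overnight at 37C, then dosed with compounds plus a stimulation mix containing 100uM IBMX and 25uM Ro-20-1724 for 0.5hr at room temperature. cAMP was measured by HTRF competition, 1hr.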
Potency is read from the fitted curve at half-maximal effect.

Sequence of Beta-2 adrenergic receptor (Homo sapiens) (P07550 whole entry, looked up): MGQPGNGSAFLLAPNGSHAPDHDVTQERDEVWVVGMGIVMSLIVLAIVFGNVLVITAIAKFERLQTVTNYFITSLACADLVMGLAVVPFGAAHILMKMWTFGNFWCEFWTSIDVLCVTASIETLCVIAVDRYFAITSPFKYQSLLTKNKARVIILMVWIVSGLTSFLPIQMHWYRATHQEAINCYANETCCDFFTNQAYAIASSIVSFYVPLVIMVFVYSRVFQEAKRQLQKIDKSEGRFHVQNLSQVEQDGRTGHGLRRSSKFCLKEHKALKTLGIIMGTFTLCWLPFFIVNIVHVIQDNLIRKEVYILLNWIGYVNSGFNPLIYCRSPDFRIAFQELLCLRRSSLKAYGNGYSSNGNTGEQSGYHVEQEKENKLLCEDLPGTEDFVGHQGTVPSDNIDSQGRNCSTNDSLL

Row | Structure (SMILES) | activation | Potency
1 | O=C1c2ccccc2C(=O)c2ccccc21 | -36.8% [at 19 µM] | 
2 | CCOP(O)OCC |  | inactive
3 | CNN |  | inactive
4 | CCC#N |  | inactive
5 | CCCSP(=S)(OCC)Oc1ccc(SC)cc1 (configuration not stated) |  | inactive
6 | CNC(=O)O/N=C(\C)C(C)S(C)(=O)=O (configuration not stated) |  | inactive
7 | CCCN(CC)CC1COC2(CCC(C(C)(C)C)CC2)O1 (configuration not stated) |  | inactive
8 | CC(C)N(CCC(C(N)=O)(c1ccccc1)c1ccccn1)C(C)C (configuration not stated) |  | inactive
9 | O=C1NC(=O)C(=O)C(=O)N1 |  | inactive
10 | CCOP(=S)(OCC)SCCl |  | inactive
11 | CCC(C(N)=O)N1CCCC1=O (configuration not stated) |  | inactive
12 | CC(=O)[O-].CC(=O)[O-].O.O.[Cd+2] |  | inactive
13 | BrCC(Br)C1CCC(Br)C(Br)C1 (configuration not stated) |  | inactive
14 | CN/C(=N\[N+](=O)[O-])NCC1CCOC1 (configuration not stated) |  | inactive
15 | Cc1cc(C)c(C2=C(OC(=O)CC(C)(C)C)C3(CCCC3)OC2=O)c(C)c1 |  | inactive
16 | CC(CC(C(N)=O)(c1ccccc1)c1ccccc1)N(C)C (configuration not stated) |  | inactive
17 | O=C(Nc1ccccc1)N(Cc1ccc(Cl)cc1)C1CCCC1 |  | inactive
18 | Cc1nc(N(C)C)nc(OC(=O)N(C)C)c1C |  | inactive
19 | COP(=O)(OC)SCn1c(=O)oc2cc(Cl)cnc21 |  | inactive
20 | C=CCOC(=O)C(C)(C)OC(=O)c1cc(-n2c(=O)cc(C(F)(F)F)n(C)c2=O)ccc1Cl |  | inactive
21 | COP(=O)(OC)O/C(C)=C/C(=O)N(C)C |  | inactive

Row | Structure (SMILES) | activation | Potency
22 | C[C@H]1CC[C@@H]2[C@@H](C)[C@H]3[C@H](C[C@H]4[C@@H]5CC=C6CC(O[C@@H]7O[C@H](CO)[C@H](O)[C@H](O[C@@H]8O[C@H](CO)[C@@H](O)[C@H](O)[C@H]8O)[C@H]7O[C@H]7O[C@@H](C)[C@H](O)[C@@H](O)[C@H]7O)CC[C@]6(C)[C@H]5CC[C@]34C)N2C1 (some centres not stated) |  | inactive
23 | CC(C)N(C(=O)SC/C(Cl)=C/Cl)C(C)C |  | inactive
24 | COC(=O)c1cc(Oc2ccc(Cl)cc2Cl)ccc1[N+](=O)[O-] |  | inactive
25 | C=CCN1CC[C@]23c4c5ccc(O)c4O[C@H]2C(=O)CC[C@@]3(O)[C@H]1C5 |  | inactive
26 | [Cl-].[Cl-].[Cl-].[Yb+3] |  | inactive
27 | CC(C)[C@@H](C(=O)O[C@@H](C#N)c1cccc(Oc2ccccc2)c1)c1ccc(Cl)cc1 |  | inactive
28 | C[C@H]1O[C@@H](O[C@H]2[C@@H](O)C[C@H](O[C@H]3[C@@H](O)C[C@H](O[C@H]4CC[C@@]5(C)[C@H](CC[C@@H]6[C@@H]5CC[C@]5(C)[C@@H](C7=CC(=O)OC7)CC[C@]65O)C4)O[C@@H]3C)O[C@@H]2C)C[C@H](O)[C@@H]1O |  | inactive
29 | CC(Cc1ccccc1)NCCn1cnc2c1c(=O)n(C)c(=O)n2C (configuration not stated) |  | inactive
30 | Nc1ccc([N+](=O)[O-])cc1Cl |  | inactive
31 | ClC1=C(Cl)[C@]2(Cl)[C@@H]3[C@@H](Cl)[C@H]4O[C@H]4[C@@H]3C1(Cl)C2(Cl)Cl |  | 61.1 µM (active)
32 | C[C@@H]1O[C@@H](O[C@@H]2C=C3CC[C@@H]4[C@H](CC[C@]5(C)[C@@H](c6ccc(=O)oc6)CC[C@]45O)[C@@]3(C)CC2)[C@H](O)[C@H](O)[C@H]1O |  | inactive
33 | CN[C@@H](C)[C@H](O)c1ccccc1 |  | inactive
34 | CCC[CH2][Sn]([CH2]CCC)([O]C(C)=O)[O]C(C)=O |  | inactive
35 | O=C(O)CC(Cl)C(=O)O (configuration not stated) |  | inactive
36 | CCCOCC(=Nc1ccc(Cl)cc1C(F)(F)F)n1ccnc1 |  | inactive
37 | CC(C)N1C(=O)N(c2ccccc2)CSC1=NC(C)(C)C |  | inactive
38 | CCCN(CCCl)c1c([N+](=O)[O-])cc(C(F)(F)F)cc1[N+](=O)[O-] |  | inactive
39 | ClC1=C(Cl)C2(Cl)C(CBr)CC1(Cl)C2(Cl)Cl (configuration not stated) |  | inactive
40 | ClC1=C(Cl)[C@]2(Cl)[C@@H]3[C@@H]4C[C@@H]([C@H]5O[C@@H]45)[C@@H]3[C@@]1(Cl)C2(Cl)Cl |  | 10.9 µM (active)
41 | Cc1cc(C(C)(C)c2cc(C)c(O)c(C)c2)cc(C)c1O |  | inactive
42 | CCOP(=O)(OCC)Oc1cc(C)nc(C(C)C)n1 |  | inactive
